For 15 molecules, outcome results are on record in PubChem BioAssay AID1159537 (DiRusso Lab, Biochemistry Department, University of Nebraska, 2015).

The campaign covered roughly 44,000 compounds. About 370 (0.84%) were called active. The rule behind the calls is not given here. The list comes from a sample in which actives are over-represented; it also holds similar structures and randomly drawn compounds.

A short description of the assay: compounds raising algal triacylglycerol storage – qHTS, Chlamydomonas reinhardtii, primary screen (AID 1159537).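 Note: hits raise Nile Red signal meaning more stored TAG.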 Conditions: Chlamydomonas reinhardtii TAG, Nile Red fluorescence, 72 h. (In general: In qHTS, concentration-response curves come from the screen itself.)
With `CN1CCCN(CC2=CC[C@H]3C[C@@H]2C3(C)C)CC1`, the outcome was “active [screened at 10 µM (by protocol)]”.

Consider `CCN(CC)CCNc1ccc([N+](=O)[O-])c2cccnc12`, for which the outcome is “inactive [screened at 10 µM (by protocol)]”.

Take `Fc1cccc(Cl)c1CN1CCN(c2ccccc2)CC1`: the result was inactive.

As to `Cc1cccc(OCC(=O)N2CCN(Cc3ccccc3)CC2)c1C`, the outcome is “inactive [screened at 10 µM (by protocol)]”.

`CCC1(c2ccccc2)C(=O)NC(=O)N(C)C1=O` (stereo not given): the result was inactive.

Consider `Cc1ccc(C)c(N2CCN(Cc3ccc([N+](=O)[O-])cc3)CC2)c1`, for which the molecule was classed as active.

Take `Nc1ccc(-c2ccc(N)c(N)c2)cc1N`: the outcome was “inactive [screened at 10 µM (by protocol)]”.

With `CN1CCN(Cc2cc(Br)cs2)CC1`, the outcome is “inactive [screened at 10 µM (by protocol)]”.

As to `CCN(CC)CC#CCOc1ccccc1`, the outcome was “active [screened at 10 µM (by protocol)]”.

`COc1ccccc1N1CCN(Cc2cccc([N+](=O)[O-])c2)CC1`: the molecule was classed as inactive.

As to `N#CC(/C=C/c1ccccc1)N1CCOCC1` (stereo not given), the call was inactive.

On to `O=C(Nc1cccc(OC(=O)N2CCCCC2)c1)N1CCOCC1`, for which the call was inactive.

Regarding `O=[N+]([O-])c1ccc(CN2CCN(c3cccc(Cl)c3)CC2)cc1`, the molecule was classed as inactive.

On to `CCN1CCN(CC2=CC[C@H]3C[C@@H]2C3(C)C)CC1`, for which the outcome was “inactive [screened at 10 µM (by protocol)]”.

Turning to `O=c1cccc2n1CC1CC2CN(c2nc(N3CCOCC3)nc(N3CCOCC3)n2)C1` (stereo not given), the molecule was classed as inactive.
